# An excerpt weighted towards active compounds, which were near 13% of everything screened.
# Lassa entry inh – Lassa virus entry inhibition | Lassa virus pseudotype entry inhibition, cell reporter | Potency, µM (top dose mostly 37.9 µM), for the others: at the top dose activity change, negative = inhibition, most hits filed as inhibitors | hit rate 1.2% among 300,000 | AID 540256; calls by dose curve; tested in HEK293 cells; note: potency is the fitted concentration of half-maximal effect; % is set by controls: 0 for no effect and ±100 for the full control effect; nearly all actives have a fitted effect of over 50% in size
# Marburg entry inh – Marburg virus entry inhibition | Potency, µM (series often up to 37.8 µM), for inactives: at the highest dose activity change, negative = inhibition, usual class: inhibitors | hit rate 1.8% among 300,000 | Marburg virus pseudotyped entry inhibition, cell reporter; calls by dose curve; tested in HEK293 cells; note: potency is the fitted concentration of half-maximal effect; % is set by controls: 0 for no effect and ±100 for the full control effect
# CHX counter – counter-screen for Shiga toxin inhibitors: cycloheximide protein synthesis inhibition; cell reporter, cycloheximide protein synthesis inhibition counterscreen; max response, %; hit rate 12% among 300,000; in the data active = max response mostly above about 13%, no sharp cut-off; inactive = mostly below about 14%; note: read at 38.3 µM for the half of the compounds with a filed dose; 0% is about no effect
# HCV inh – inhibitors of hepatitis C virus infection. Huh7.5.1 HCVcc-Cre infection, luciferase reporter, 44 h. Potency, µM (top dose mostly 41.8 µM), without a hit: at the highest dose activity change, negative = inhibition, actives largely listed as inhibitors. hit rate 3.4% among 340,000; active = well fitted inhibition curve with a large enough effect; inconclusive = small, poorly fitted or top-dose-only effect, or another doubt; inactive = no such curve, though single readings can be large or run the other way; note: potency is the fitted concentration of half-maximal effect; % is set by controls: 0 for no effect and ±100 for the full control effect
#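 Cells seeded at 1,000/well and cultured 4 h, then compounds added followed by HCVcc-Cre virus (~0.5 moi). After 44 h further culture, luciferase substrate was added, plates held 15 min at room temperature, and luminescence read for 15 sec.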
# FMDV antiviral – foot and mouth disease virus antiviral activity; hit rate 1.2% among 410,000; AID 1159524; FMDV antiviral cell-based qHTS; Potency, µM (doses to about 57.9 µM), for inactives: top-dose activity change, negative = inhibition, most hits filed as inhibitors; calls by dose curve; tested in HEK293T cells; note: read-out not given here; potency is the fitted concentration of half-maximal effect; % is set by controls: 0 for no effect and ±100 for the full control effect; nearly all actives have a fitted effect of over 45% in size
# Shiga inhibitor – inhibitors of Shiga toxin in Vero cells | inhibition, % at 38.7 µM | AID 2315 | Vero cells, Shiga toxin protein synthesis inhibition reporter | hit rate 9.2% among 290,000; in the data active = inhibition mostly above about 28%, no sharp cut-off; inactive = mostly below about 43%; note: 0% is about no effect
# Numbers without * were called inactive; u = inconclusive; x = no result given; + = active, no number; [ ] = dose if it differs, or a comment.
SMILES,Lassa entry inh,Marburg entry inh,CHX counter,HCV inh,FMDV antiviral,Shiga inhibitor
C#CCn1cc(/C=N/NC(=O)COc2cccc3cccnc23)c2ccccc21,0%,u,12*,11%,-16%,26*
NS(=O)(=O)OCCCCCc1ccccc1,x,x,14*,9%,0%,19
CCOc1ccc(C(=O)CSc2nnc3ccccn23)cc1,u,4%,34*,0%,11%,58*
C/C(N)=C(/C#N)C(=O)COC(=O)C1CCC(C(C)(C)C)CC1 (centres undefined),u,-2%,16*,25%,-20%,56*
CCC(=O)Nc1ccc2oc(-c3cccc(C)c3)nc2c1,u,u,35*,-13%,0%,+
Cc1cccc(C(=O)O/N=C2\CCCc3ccccc32)c1,u,3%,24*,-10%,51%,41*
CC1CC(C)CN(S(=O)(=O)N2CCC(C(=O)NCCC3=CCCCC3)CC2)C1 (centres undefined),0%,4%,1,11%,-20%,-10
COc1ccc(NC(=S)Nc2ccc3cn[nH]c3c2)cc1,x,x,7,-1%,3%,34
Cn1c(SCc2cc(=O)[nH]c3ccccc23)nnc1-c1ccco1,4%,14%,-3,9%,-3%,2
Cc1ccc(NCC(=O)N/N=C\c2ccc[nH]2)cc1,u,3.2µM*,-1,14µM*,21%,9
CCOC(=O)N/N=C(/c1ccccc1)C1CCCCC1,-23%,-23%[46.1 µM],5,-7%,-4%,37
CC1=CC(C)(C)Nc2ccc(Cc3ccc4c(c3)C(C)=CC(C)(C)N4)cc21,x,x,-7,10µM*,14%,-6
CCOc1ccc(C2=Cc3cc(OC)c(OC)cc3C(=C(Cl)Cl)O2)cc1,x,0%,6,x,x,-11
COc1ccc(NS(=O)(=O)CC(C)C)c(OC)c1,8%,u,-4,2%,-6%,-4
COc1cc(OC)cc(-c2cc3nc(C)c(CCC(=O)Nc4ccc(F)c(Cl)c4)c(C)n3n2)c1,-21%[46.1 µM],u,x,x,32µM*,x
Cc1cc(=O)[nH]c(SCC(=O)Nc2ccccc2[N+](=O)[O-])n1,2%,-10%,10,3%,-10%,-16
CCOC(=O)C1=C(C)N(C[C@@H]2CC[C@@H](Cc3ccc(-c4ccccc4)cc3)O2)C(=O)NC1c1ccc(-c2ccccc2)cc1 (some centres undefined),x,x,x,-9%,-10%,x
Cn1nc(C2CC2)cc1NC(=O)CC(CC(=O)O)c1ccccc1 (centres undefined),-12%[46.1 µM],u,-1,9%,-7%,2
Cc1cccc(OCCNc2ccc([N+](=O)[O-])cn2)c1,-26%,u,6,u,-8%,16
Cc1noc(-c2ccc(-c3noc(-c4ccc(F)cc4)n3)cc2)n1,5%[46.1 µM],x,x,x,-8%,x
CCC(=O)Nc1cccc(C(=O)/C=C/c2ccc(F)cc2)c1,u,15µM*,17*,10µM*,-25%,26
C=CCC1(CC=C)CCCN1C(=O)C1CCC(=O)N(CCc2ccccc2)C1 (centres undefined),u,u,77*,-17%,48%,102*
O=[N+]([O-])c1cccc(-c2ccc(/C=N/Nc3nc(N4CCCCC4)nc(N4CCCCC4)n3)o2)c1,u,u,6,11µM*,-18%,-13
COc1ccccc1N(Cc1cc(=O)[nH]c2ccccc12)C(=O)c1cccc([N+](=O)[O-])c1,x,x,-3,-16%,-20%,-11
Cc1ccc(NS(=O)(=O)c2ccc(Cl)c(C(=O)Nc3ccccc3-c3nc4ccccc4[nH]3)c2)cc1C,u,u,9,3.5µM*,-46%,22
Cc1nnc(NCCc2ccccc2)c2ccccc12,23%[46.1 µM],u,42*,-23%,29%,132*
CC(NC(=O)CN1CCCC1)c1ccccc1 (centres undefined),9%,u,1,15%,-10%,1
O=C(CNS(=O)(=O)c1ccccc1)N/N=C/c1ccccc1[N+](=O)[O-],-8%[46.1 µM],1%[46.1 µM],-1,-2%,-11%,2

# From PubChem BioAssay
